The panel holds about 79,000 compounds, 15% with a hit somewhere; the sample as a whole holds those more often. Unmarked numbers belong to inactive results. The source made the active and inactive calls. Cut-off read from the data, not from the text of the source: active = growth inhibition above about 70%; inactive = the rest.

The nature of one experiment: NCI Yeast Anticancer Drug Screen. Data for the mlh1 rad18 strain (AID 175). The following applies: S. cerevisiae mlh1 rad18 strain growth inhibition; at 5.0 µM (retest, dose inferred, filed as 0.5); active compounds read high. The gist of the method: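 Compound-treated yeast growth, normalised to vehicle controls. Strain bears defined DNA repair mutations.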
`CCCCCCCCCC1OCC(C)O1` (stereo not given): the growth inhibition was 4%.

In the case of `O=[N+]([O-])c1ccc2c(c1)/C(=C/c1ccc(O)cc1)c1ccccc1-2`, the growth inhibition was 6%.

In the case of `COc1cc2c(cc1OC(C)=O)C(=O)C(Br)(Br)CCC2`, the growth inhibition is 49%.

As for `COC(=O)c1cc2c(oc1=O)-c1ccccc1N(C=O)C2`, the growth inhibition was 0%.

Regarding `CC(=O)Nc1ccc(S(=O)(=O)/N=C2\C=CC(=O)c3ccccc32)cc1`, the growth inhibition was 5%.

Regarding `C/C(=N/NC(=S)N(C)C)c1ccccc1O`, the growth inhibition is -17%.

Consider `CC(CN(C)C)C(=O)/C=C/c1c(Cl)cccc1Cl` (stereo not given), for which the growth inhibition is 3%.

In the case of `N#CC(O)C(Br)(Br)Br` (stereo not given), the growth inhibition is 1%.

Regarding `C=Cc1cc(N=Nc2ccc([N+](=O)[O-])cc2)ccc1N(C)C`, the growth inhibition is -9%.

`Cc1cccnc1NC(=S)Nc1ccccc1Cl`: the growth inhibition was 28%.

As to `O=C1C=CC(=O)c2c(O)c(N3CCC[C@@H]3CO)c(Cl)c(O)c21`, the growth inhibition was 26%.

Regarding `Cc1cc(C(=O)O)c(C)c2c1sc1ccccc12`, the growth inhibition is 0%.

Regarding `COc1cccc2c1OC(c1ccc(Cl)cc1)C([N+](=O)[O-])=C2` (stereo not given), the growth inhibition is 96% (active).

Turning to `CC1=C(C(=O)Nc2cccc(Cl)c2)C(c2ccccc2F)C(C(=O)Nc2cccc(Cl)c2)=C(C)N1`, the growth inhibition was 62%.

`Cc1ccc(C2C(O)=C(c3ccccc3)Sc3ccc(C)cc32)cc1` (stereo not given): the growth inhibition is -8%.

For `CC(=O)Oc1ccc(C)c(C(C)C(Cl)(Cl)Cl)c1` (stereo not given), the growth inhibition was 0%.

For the compound `CCCC(=O)Oc1ccc(-c2ccc(Br)cc2)cc1`, the growth inhibition is -7%.

As to `CCCCC#CCOC(=O)c1cc([N+](=O)[O-])cc([N+](=O)[O-])c1`, the growth inhibition was 98% (active).

In the case of `COC(=O)c1ccc(Cl)c(Cl)c1`, the growth inhibition was 1%.

In the case of `Cc1cc(Br)c2ccccc2c1N`, the growth inhibition is -3%.

Consider `C=C1N(S(=O)(=O)c2ccc(C)cc2)C(=O)OCC12CCCC2`, for which the growth inhibition was -24%.

Take `CCCCCCCCN=C(N)c1ccc(C(=O)OCC2CCCCC2)cc1`: the growth inhibition was 100% (active).

Regarding `Nc1ccc2ccc3cccc4ccc1c2c34`, the growth inhibition was 1%.

For the compound `C=C(Br)CN(CC(=C)Br)C(C)=O`, the growth inhibition is 22%.

`[Ce+3].[Cl-].[O-]/N=C(\c1ccccc1)c1ccccn1.[O-]/N=C(\c1ccccc1)c1ccccn1.[O-]/N=C(\c1ccccc1)c1ccccn1`: the growth inhibition was 39%.

In the case of `O=CCCCc1cc2c(cc1Br)CCC2`, the growth inhibition was 21%.

In the case of `C1=C(CC2=C[P+](c3ccccc3)(c3ccccc3)C=C(c3ccccc3)O2)OC(c2ccccc2)=C[P+]1(c1ccccc1)c1ccccc1`, the growth inhibition is 6%.

Consider `CC/C=C(\C)CC(C)O` (stereo not given), for which the growth inhibition was -3%.

Regarding `CCC(c1ccc(Cl)cc1)C(C#N)c1ccc(Cl)cc1` (stereo not given), the growth inhibition is 2%.

For `CN1/C(=C/C=C/C(I)=C/C=C/C2=[N+](C)c3ccccc3C2(C)C)C(C)(C)c2ccccc21`, the growth inhibition was -1%.

For `Nc1ccc(N)c2c1C(=O)c1ccccc1C2=O`, the growth inhibition was 5%.

Consider `CN1C=COC1N=C1CCCCC1` (stereo not given), for which the growth inhibition was -13%.

For `Clc1ccc(Cc2nc3ccccc3s2)c(Cl)c1`, the growth inhibition was 57%.

`O=CC1(c2ccc(Cl)cc2)NC(=O)NC1=O` (stereo not given): the growth inhibition is -5%.

For the compound `O=C(CSc1nnc(-c2ccc(N=Cc3ccc(Cl)cc3)cc2)o1)Nc1ccc(Cl)cc1Cl`, the growth inhibition is 30%.

On to `O=C(Oc1ccccc1)C1CCCCC1C(=O)Oc1ccccc1` (stereo not given), for which the growth inhibition was -11%.

On to `O=C(O)Cc1ccc2c(c1O)C(=O)c1ccccc1C2=O`, for which the growth inhibition was 0%.

In the case of `O=[N+]([O-])c1cccc(F)c1O`, the growth inhibition is 0%.

`CCc1nc2c(O)ccc(O)c2nc1C`: the growth inhibition was -107%.

Take `COC(=O)N/N=C(/CC1(O)C(=O)Nc2ccccc21)c1ccc(Cl)cc1Cl` (stereo not given): the growth inhibition was 19%.

Still in this experiment, the particulars now being: S. cerevisiae mlh1 rad18 strain growth inhibition; at 50.0 µM (retest, dose inferred, filed as 5.0); active compounds read high.
`CCCCCCCCCC1OCC(C)O1` (stereo not given): the growth inhibition is 62%.

In the case of `O=[N+]([O-])c1ccc2c(c1)/C(=C/c1ccc(O)cc1)c1ccccc1-2`, the growth inhibition is 83% (active).

Regarding `COc1cc2c(cc1OC(C)=O)C(=O)C(Br)(Br)CCC2`, the growth inhibition was 99% (active).

As to `COC(=O)c1cc2c(oc1=O)-c1ccccc1N(C=O)C2`, the growth inhibition was -21%.

`CC(=O)Nc1ccc(S(=O)(=O)/N=C2\C=CC(=O)c3ccccc32)cc1`: the growth inhibition is 16%.

Turning to `C/C(=N/NC(=S)N(C)C)c1ccccc1O`, the growth inhibition is 28%.

As to `CC(CN(C)C)C(=O)/C=C/c1c(Cl)cccc1Cl` (stereo not given), the growth inhibition is 97% (active).

`N#CC(O)C(Br)(Br)Br` (stereo not given): the growth inhibition is 72% (active).

In the case of `C=Cc1cc(N=Nc2ccc([N+](=O)[O-])cc2)ccc1N(C)C`, the growth inhibition is -12%.

Regarding `Cc1cccnc1NC(=S)Nc1ccccc1Cl`, the growth inhibition was 99% (active).

In the case of `O=C1C=CC(=O)c2c(O)c(N3CCC[C@@H]3CO)c(Cl)c(O)c21`, the growth inhibition was 71% (active).

`Cc1cc(C(=O)O)c(C)c2c1sc1ccccc12`: the growth inhibition is 81% (active).

Take `COc1cccc2c1OC(c1ccc(Cl)cc1)C([N+](=O)[O-])=C2` (stereo not given): the growth inhibition was 95% (active).

As for `CC1=C(C(=O)Nc2cccc(Cl)c2)C(c2ccccc2F)C(C(=O)Nc2cccc(Cl)c2)=C(C)N1`, the growth inhibition was 62%.

On to `Cc1ccc(C2C(O)=C(c3ccccc3)Sc3ccc(C)cc32)cc1` (stereo not given), for which the growth inhibition was 81% (active).

With `CC(=O)Oc1ccc(C)c(C(C)C(Cl)(Cl)Cl)c1` (stereo not given), the growth inhibition was 27%.

Turning to `CCCC(=O)Oc1ccc(-c2ccc(Br)cc2)cc1`, the growth inhibition was 94% (active).

As for `CCCCC#CCOC(=O)c1cc([N+](=O)[O-])cc([N+](=O)[O-])c1`, the growth inhibition is 99% (active).

`COC(=O)c1ccc(Cl)c(Cl)c1`: the growth inhibition is 17%.

`Cc1cc(Br)c2ccccc2c1N`: the growth inhibition is 44%.

Take `C=C1N(S(=O)(=O)c2ccc(C)cc2)C(=O)OCC12CCCC2`: the growth inhibition is -2%.

Take `CCCCCCCCN=C(N)c1ccc(C(=O)OCC2CCCCC2)cc1`: the growth inhibition is 100% (active).

`Nc1ccc2ccc3cccc4ccc1c2c34`: the growth inhibition is 97% (active).

Regarding `C=C(Br)CN(CC(=C)Br)C(C)=O`, the growth inhibition is 21%.

As for `[Ce+3].[Cl-].[O-]/N=C(\c1ccccc1)c1ccccn1.[O-]/N=C(\c1ccccc1)c1ccccn1.[O-]/N=C(\c1ccccc1)c1ccccn1`, the growth inhibition is 91% (active).

With `O=CCCCc1cc2c(cc1Br)CCC2`, the growth inhibition is 91% (active).

As to `C1=C(CC2=C[P+](c3ccccc3)(c3ccccc3)C=C(c3ccccc3)O2)OC(c2ccccc2)=C[P+]1(c1ccccc1)c1ccccc1`, the growth inhibition is 95% (active).

As for `CC/C=C(\C)CC(C)O` (stereo not given), the growth inhibition was 8%.

For `CCC(c1ccc(Cl)cc1)C(C#N)c1ccc(Cl)cc1` (stereo not given), the growth inhibition was 52%.

As to `CN1/C(=C/C=C/C(I)=C/C=C/C2=[N+](C)c3ccccc3C2(C)C)C(C)(C)c2ccccc21`, the growth inhibition is 89% (active).

For `Nc1ccc(N)c2c1C(=O)c1ccccc1C2=O`, the growth inhibition is 22%.

On to `CN1C=COC1N=C1CCCCC1` (stereo not given), for which the growth inhibition was 6%.

On to `Clc1ccc(Cc2nc3ccccc3s2)c(Cl)c1`, for which the growth inhibition was 99% (active).

Turning to `O=CC1(c2ccc(Cl)cc2)NC(=O)NC1=O` (stereo not given), the growth inhibition was -4%.

In the case of `O=C(CSc1nnc(-c2ccc(N=Cc3ccc(Cl)cc3)cc2)o1)Nc1ccc(Cl)cc1Cl`, the growth inhibition was 99% (active).

Take `O=C(Oc1ccccc1)C1CCCCC1C(=O)Oc1ccccc1` (stereo not given): the growth inhibition is -6%.

For `O=C(O)Cc1ccc2c(c1O)C(=O)c1ccccc1C2=O`, the growth inhibition was 29%.

For the compound `O=[N+]([O-])c1cccc(F)c1O`, the growth inhibition is 89% (active).

`CCc1nc2c(O)ccc(O)c2nc1C`: the growth inhibition was 2%.

As to `COC(=O)N/N=C(/CC1(O)C(=O)Nc2ccccc21)c1ccc(Cl)cc1Cl` (stereo not given), the growth inhibition was 94% (active).

The values above are taken from PubChem BioAssay (NCI).
